# Inconclusive results are not listed. Calls of active or inactive are those of the source. The call rests on the fitted dose curve; in most records, active means well fitted cell-killing curve with a large enough effect; inconclusive means small, poorly fitted or top-dose-only effect; inactive means flat fitted curve, though single readings scatter.
# Experiment: qHTS of pediatric cancer cell lines to identify multiple opportunities for drug repurposing: Primary screen for TC32 cells (AID 1347089); further: nearly all actives have a fitted effect of over 60% in size
# Settings: TC32 Ewing sarcoma viability, CellTiter-Glo luminescence, 48 h; series mostly up to 45.8 µM; activity change, negative = cytotoxic: at the top concentration
# Method in brief: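 Measured quantity: luminescence from CellTiter-Glo, reflecting metabolically active TC32 cells following 48 h of compound. Curves came straight from multi-point titrations, with 8 or 11 points in primary and 11 in confirmatory screening.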
# On the % scale 0 is the no-effect control and ±100 the full control effect.
row,SMILES,"activity change, negative = cytotoxic"
1,Cc1cccc(C)c1NC(=O)CN1CCN(CCCC(c2ccc(F)cc2)c2ccc(F)cc2)CC1,2.05% (inactive)
2,CCCN1CCCC[C@H]1C(=O)Nc1c(C)cccc1C,8.84% (inactive)
3,C[C@]12CC[C@@H]3c4ccc(O)cc4CC[C@H]3[C@@H]1C[C@@H](O)[C@@H]2O,-4.58% (inactive)
4,C#C[C@]1(OC(C)=O)CC[C@H]2[C@@H]3CCC4=C[C@@H](OC(C)=O)CC[C@@H]4[C@H]3CC[C@@]21C,-2.54% (inactive)
5,CCN(CC)C(=O)/C(C#N)=C/c1cc(O)c(O)c([N+](=O)[O-])c1,21.9% (inactive)
6,CCOc1ccc(NC(=O)CC(C)O)cc1 (stereo unspecified),5.86% (inactive)
7,CN(C)CCCOc1nn(Cc2ccccc2)c2ccccc12,-3.23% (inactive)
8,C=C1C(=C/C=C2\CCC[C@]3(C)[C@@H]([C@H](C)/C=C/[C@@H](O)C4CC4)CC[C@@H]23)C[C@@H](O)C[C@@H]1O,9.13% (inactive)
9,COc1ccc(OC)c(C(O)CNC(=O)CN)c1 (stereo unspecified),0.88% (inactive)
10,CN(C)CC/C=C1\c2ccccc2Sc2ccc(Cl)cc21,-21.9% (inactive)
11,Cc1cc(=O)n(-c2ccccc2)n1C,-3.27% (inactive)

# From PubChem BioAssay (NCATS)
